PubChem BioAssay AID624415 (National Center for Advancing Translational Sciences (NCATS), 2012)
Out of some 390,000 compounds screened, about 60 (0.02%) were called active. Rule as the data show it: active = activity change below about -50%; inconclusive = between about -30% and that limit; inactive = weaker than that. Many of the other results were omitted from the sample, so actives are more common in it than they were.

biological target: Mucolipin-1 (Homo sapiens) (UniProt Q9GZU1); assay: qHTS for Inhibitors of the Human Mucolipin Transient Receptor Potential 1 (TRPML1); conditions: TRPML1-inducible cells, Ca2+ dye fluorescence, FDSS; stronger effect = lower value; inhibition of EC80 agonist-evoked calcium signal;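 also: stimulus is agonist 54-4 at its EC80 concentration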
Sequence (Q9GZU1 whole entry, looked up, the tested form may be a part): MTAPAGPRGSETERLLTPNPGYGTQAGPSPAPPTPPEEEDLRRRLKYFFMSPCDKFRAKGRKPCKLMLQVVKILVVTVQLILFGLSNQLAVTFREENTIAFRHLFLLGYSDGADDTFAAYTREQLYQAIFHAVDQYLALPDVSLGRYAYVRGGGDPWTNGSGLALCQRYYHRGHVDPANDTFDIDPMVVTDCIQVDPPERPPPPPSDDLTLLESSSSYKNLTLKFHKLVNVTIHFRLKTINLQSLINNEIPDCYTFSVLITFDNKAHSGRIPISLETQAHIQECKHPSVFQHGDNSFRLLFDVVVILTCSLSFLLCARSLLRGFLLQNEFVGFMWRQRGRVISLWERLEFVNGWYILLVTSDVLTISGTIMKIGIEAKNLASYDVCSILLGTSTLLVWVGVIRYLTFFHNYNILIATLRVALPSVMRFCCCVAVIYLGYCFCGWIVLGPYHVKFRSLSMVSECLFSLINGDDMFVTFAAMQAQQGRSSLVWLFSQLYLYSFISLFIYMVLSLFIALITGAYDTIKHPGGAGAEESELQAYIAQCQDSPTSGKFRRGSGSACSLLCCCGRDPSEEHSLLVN
Source text: Mutations of human Mucolipin transient receptor potential 1 (TRPML1) cause type IV mucolipidosis (ML4), a devastating neurodegenerative disease in young children. […] Currently, there is no treatment for ML4. […] Under physiological conditions, TRPMLs regulate membrane trafficking by transducing information about PI(3,5)P2 levels into changes in juxtaorganellar Ca2+, thereby triggering membrane fusion/fission events in the late endocytic pathways (endolysosomal trafficking). In addition, TRPML1 mediates release of Fe2+ from late endosomes and lysosomes, which is essential for cellular iron metabolism. Thus, impaired ion (Ca2+ and Fe2+) homeostasis underlies lysosomal dysfunction and ML4 phenotypes. In ML4 cells, the problem is twofold. First, defective Ca2+-dependent membrane trafficking due to TRPML1-deficiency causes accumulation of lipids and other bio-materials in the lysosome. The second strike comes from the lysosomal iron overload (due to impairment of TRPML1's Fe2+ conductivity), which converts the accumulated materials into the nondegradable (resistant to lysosomal degradation) lipofuscin (also called aging pigment) in the lysosome. Lipofuscin accumulation dramatically compromises the functions of lysosomes.
Niemann-Pick type C (NPC) disease is another lysosome storage disease (LSD) with severe neurodegeneration during the childhood. Currently, there is no cure for NPC. […] Thus, TRPML1 is likely to be an essential regulator of lysosome ion homeostasis. We specifically hypothesize that stimulating TRPML1's Fe2+/Ca2+ channel activity in the lysosome using synthetic agonists can alleviate neurodegeneration associated with ML4 or NPC.
To this end, a high throughput screen was developed in a miniaturized format to screen against the Molecular Libraries Small Molecule Repository (MLSMR) to find small molecules that act either as inhibitors or agonist against the TRPML1 channel.
NIH Chemical Genomics Center [NCGC]
NIH Molecular Libraries Probe Centers Network [MLPCN]
Assay Submitter (PI): Haoxing Xu, University of Michigan Ann Arbor
TRPML1-DL cells are dissociated from flasks, counted and, brought up to a density of 500,000 cells per mL of media containing a 1X Tet inducer. Using a Multidrop Combi, 3 uL of this cell solution is dispensed to each well of a 1536 TC treated, black, clear bottom hi base plate for a final cell density of 1,500 cells per well. The assay plates are incubated overnight (approximately 16 hours) at 37 degrees C and 5% CO2. Using a Multidrop Combi, 2 uL of ABD Ca8 no wash dye plus quencher is added to each well. The assay plates incubate at room temperature in the dark for 45-90 minutes. The assay plate is read on the FDSS using the following protocol: 10 second baseline read, 23 nL of compounds and controls are added using 1536 pintool, agonist read for 110 seconds, 1 uL EC80 addition (4 uM final 54-4 diluted in media), antagonist read for 110 seconds.
% is scaled to controls: 0 for no effect and ±100 for the full control effect.

Activity change, negative = inhibition, inactive:
COC(=O)c1ccccc1NC(=O)Cn1c(=O)n(-c2cccc(C(F)(F)F)c2)c(=O)c2c(C)c(C)sc21 -25.8%
CCN(CC)c1nn2c(=O)c(C(=O)NCCc3ccccc3)cnc2s1 26.2%
Cc1ccc(CNC(=O)C2(C(F)(F)F)C/C(=C\CCO)CCCO2)o1 (stereo not drawn) -4.32%
Cc1ccc(NC(=O)CSc2nc3c([nH]c4ccccc43)c(=O)n2-c2ccccc2)cc1Cl -8.82%
Cc1ccc(Cl)cc1NC(=O)CSc1nccn1C 0.294%
Cc1cc2c(cc1C)C(c1cccc(OC(C)C)c1)CC(=O)N2 (stereo not drawn) -6.57%
CC(C)c1ccc(NC(=O)c2ccc3c(O)c(S(=O)(=O)c4ccccc4)c(=O)[nH]c3c2)cc1 8.74%
O=C(Nc1cccc2cccnc12)C(F)(F)F -10.4%
Fc1ccccc1Oc1ncnc2c1oc1ccccc12 -7.01%
COc1ccc(C2/C=C\CN(Cc3ccco3)C(C)C(=O)N2Cc2ccc(F)cc2)cc1 (stereo not drawn) 19.9%
COc1ccc(NC(=O)CSc2nc3ccccc3n2CC(=O)N2CCCCC2C)cc1 (stereo not drawn) 9.59%
CCc1nn(CC(=O)N2CCN(c3cccc(C(F)(F)F)c3)CC2)c(=O)c2cc3occc3n12 2.52%
C=C1CCN(C(CC(C)C)C(=O)NCc2cc(OC)c(OC)c(OC)c2)S(=O)(=O)c2ccccc21 (stereo not drawn) 6.7%
COC(=O)CC1Oc2ccccc2-n2cc(-c3ccccc3)nc21 (stereo not drawn) 4.04%
CCc1nnc(SCc2nc(-c3cccc(C)c3)oc2C)c2cc3sc(C)cc3n12 -4.34%
Cc1ccc2nc(CN3CCN(S(=O)(=O)c4ccc(C)c(C)c4)CC3)oc2c1 -6.53%
C=COC(=O)N1CCN(/[N+]([O-])=N/Oc2ccc([N+](=O)[O-])cc2[N+](=O)[O-])CC1 5.96%
COc1ccc(NC(=O)CSc2nnc(-c3nnn(-c4ccc(F)cc4)c3C)o2)cc1 30.2%
CCOC(=O)c1cccc(NS(=O)(=O)c2cn(C)c(C)n2)c1 9.58%
CCC(=O)N1CCc2cc(Br)cc(S(=O)(=O)Nc3ccc(C)cc3C)c21 11.5%
CC1CN(C(=O)N2CCC(C(=O)NCc3ccco3)CC2)c2cc(Cl)ccc2O1 (stereo not drawn) 31.2%
COc1ccc2c(c1)Cc1sc(NC(=O)c3ccccc3Br)nc1-2 -10.7%
Cc1ccc(OCCSc2nc(C)c(Cc3ccccc3)c(=O)[nH]2)cc1 -16.6%
O=C(Nc1ccc2nc(SCC(=O)N3CCCc4ccccc43)sc2c1)c1ccc(F)cc1 -5.54%
CC(=O)Nc1ccc2nc(SCCOc3cc(C)cc(C)c3)sc2c1 -12.9%
CCN(CC)CCNC(=O)c1cc2c(=O)oc3ccc(C)cc3c2s1 -8.55%
Cc1ccc(-c2nn3c(=O)cc(CN4CCN(C(=O)Nc5cccc(C(F)(F)F)c5)CC4)nc3s2)cc1 -11.5%
COc1ccccc1-n1c(-c2ccc(C)cc2)cn2c3c(=O)n(C)c(=O)n(C)c3nc12 -8.58%
CCOc1ccc(-c2cc3c(=O)n(CC(=O)NCc4ccc(OC)cc4)ccn3n2)cc1 14.1%
CNC(=O)[C@]1(C(F)(F)F)C[C@H](CCc2ccccc2)CCCO1 7.15%
COC(=O)CCc1ccccc1S(=O)(=O)N(CCC(=O)OC)Cc1ccccc1 -2.45%
CCc1ccc(CNC(=O)c2ccc(CS(=O)c3ccc(Br)cc3)o2)cc1 (stereo not drawn) 34.7%
CCN(CC)CCNC(=O)CN1N=C(c2ccc(OC)cc2)CCC1=O -7.95%
Cc1cc2c(cc3c(SCc4nc(-c5ccccc5)oc4C)nnc(C)n32)o1 11.7%
O=C(Nc1ccc(OC(F)(F)F)cc1)c1cc2c(=O)n3ccccc3nc2s1 9.57%
O=C(NCCS(=O)(=O)N1CCN(c2ccc(F)cc2)CC1)c1ccccc1Br -27.6%
CCN(CC)CCNC(=O)Cn1ncc2c3ccccc3n(Cc3ccccc3C)c2c1=O 1.87%
Cc1cc(F)ccc1NC1(c2ccccc2)C(=O)c2ccccc2C1=O 2.11%
Cc1cccc(NC(=O)CN(c2ccc(C(C)C)cc2)S(=O)(=O)c2c(C)nn(C)c2C)c1C 3.79%
O=C(CSCc1cnn(-c2ccccc2)c1-n1cccc1)NCc1ccccc1Br 2.1%
COc1cccc(CNC(=O)CCc2nc(-c3ccc(C)cc3)no2)c1 15.3%
COc1ccccc1-c1cc(C(F)(F)F)nc(S(=O)(=O)CCCC(=O)Nc2cc(C)ccc2O)n1 -10.5%
O=C(NCCC1=CCCCC1)c1ccc2c(c1)N(Cc1ccccc1F)C(=O)c1ccccc1S2(=O)=O 3.43%
COc1cccc(Cn2c(SCc3ccc(C(=O)N4CCCCC4)cc3)nc3ccncc32)c1 17.2%
Cc1ccc(C)c(Cn2c(CCCNC(=O)C3CCCCC3)nc3ccccc32)c1 22.7%
CCc1cc2c(-c3ccccc3)cc(=O)oc2c2c1OCN(Cc1ccc(C)cc1)C2 -21.9%
CCc1ccc(CNC(=O)C2CCN(c3nn4cc(-c5ccc(F)cc5)nc4s3)CC2)cc1 20.9%
O=C1CN(Cc2ccccc2)S(=O)(=O)c2ccccc21 2.64%
Cc1ccc(N2CC(c3nnc(Cc4ccccc4Cl)o3)CC2=O)cc1 (stereo not drawn) -9.51%
COc1ccc2ncc3c(-c4ccc(C)c(C)c4)nn(CC(=O)NC4CCCC4)c3c2c1 6.38%
CC(=O)Nc1ccc(NC(=O)CCCc2nc(-c3ccc(C(C)(C)C)cc3)no2)cc1 -23.6%
CCOc1ccc(C2C(=O)N(C3CCCCC3)CC(=O)N2CCC2=CCCCC2)cc1OC (stereo not drawn) -3.98%
CCc1ccc(S(=O)(=O)Nc2cc3c(C(=O)OCc4ccccc4)c(C)oc3c3ccccc23)cc1 28.4%
